Screens deposited in PubChem BioAssay by Sanford-Burnham Center for Chemical Genomics.
Peg3 promoter – reduces Peg3 promoter-driven luciferase expression in HeLa; HeLa PEG-Prom luciferase reporter, luminescence, overnight; hit rate 1.7% among 360,000; inhibition, % at 20 µM; AID 588405;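 active = inhibition of at least 50% at 20 µM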
HIF-2a block – blocks HIF-2a reporter activity; 786-0 RCC cells HIF-2a reporter, luciferase luminescence, overnight; inhibition, % at 18.8 µM; hit rate 0.72% among 360,000;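 active = inhibition of the luminescence signal of 40% or more relative to plate controls, in a single-dose primary screen at 18.75 µM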
KKLEB cytotox – counter-screen for CF NF-kB inhibitors: cytotoxicity; KKLEB CF airway cells viability, ATPlite luminescence, overnight; active compounds read low; cells stimulated with P. aeruginosa culture filtrate; activity change (cytotoxicity), % at 5 µM; hit rate 0.36% among 360,000;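 active = corrected activity change at or below -50% at 5 µM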
TWEAK Fn14 block – inhibitors of TWEAK-Fn14 interaction signaling; TWEAK-stimulated Fn14 reporter cells, luciferase luminescence, 8 h; inhibition, % at 10 µM; hit rate 2% among 360,000; AID 1159606; in the data active = inhibition above about 50%
CF NFkB block – cystic fibrosis NF-kB activation inhibition | AID 588850 | hit rate 0.86% among 360,000 | KKLEB NF-kB-GFP reporter, PAF-induced, GFP fluorescence overnight | inhibition, % at 5 µM;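 active = at least 50% inhibition at 5 µM, scaled per plate between neutral and stimulator controls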;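 also: PAF is a Pseudomonas aeruginosa culture filtrate used as stimulus; plate controls were PAF-stimulated DMSO wells for no effect and unstimulated DMSO wells for full effect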
TROY signal inh – TROY signaling inhibition; hit rate 0.98% among 360,000; inhibition, % at 10 µM; AID 1347056; Q293 LMP1-TROYcd NF-kB luciferase reporter, 4 h;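 active = compounds whose plate-normalised and pattern-corrected inhibition of the luciferase reporter signal at the single screening dose is 50% or more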
Numbers without * were called inactive; x = no result given; ! = not active in a repeat. An excerpt weighted towards active compounds, which were near 4% of everything screened.

SMILES | Peg3 promoter | HIF-2a block | KKLEB cytotox | TWEAK Fn14 block | CF NFkB block | TROY signal inh
Cc1ccccc1/C=C1\SC(=S)N(/N=C/c2cc([N+](=O)[O-])ccc2O)C1=O | 12 | 1 | 2 | 17 | -4 | 78*
O=C(/C=C/c1ccco1)Nc1ccccn1 | -105 | -109 | -16 | 50 | 29 | -44
Cc1cc(C)n(Cc2ccc(NC(=O)c3ccc(COc4ccccc4Br)cc3)cc2)n1 | 22 | -68 | -9 | 60* | -20 | 23
CC(C)N1CCc2c(sc(NC(=O)c3ccc(S(=O)(=O)N4CCCCC4C)cc3)c2C(N)=O)C1 (stereo not given) | 68* | 12 | 3 | -2 | 15 | -3
COc1cc2[nH]c3c(N4CCN(c5ccc(Cl)cc5)CC4)ncnc3c2cc1OC | 43 | 14 | -11 | -9 | -20 | 15
CCN1CCN(c2ccc(S(=O)(=O)N3CCCCC3)cc2NC(=O)/C=C/c2cccc(OC)c2OC)CC1 | 68* | 15 | 11 | -13 | 5 | -18
O=C(CCCN1C(=O)/C(=C/c2ccccc2Cl)SC1=S)Nc1cccnc1 | 71* | 0 | 6 | 11 | -10 | 29
CCN1CCN(c2nc(-c3ccccc3Cl)nc3ccccc23)CC1 | 11 | 4 | 3 | 68* | 10 | -10
CCOc1ccc(C(=O)NCC(=O)NCC(c2cccs2)N2CCOCC2)cc1 (stereo not given) | 4 | -5 | 0 | 4 | 2 | -11
O=C(NCc1cccnc1)c1cc(C2CCCN(C(=O)c3cccs3)C2)on1 (stereo not given) | 10 | 3 | -11 | -14 | 14 | -8
CCOc1ccc2nc(Nc3nc(CSc4nnnn4-c4ccccc4)cc(=O)[nH]3)nc(C)c2c1 | -19 | 10 | -10 | 22 | 14 | 2
Cc1cc(NC(=O)CSCC(=O)OCC(=O)c2cccc(Br)c2)no1 | 14 | 7 | -15 | 2 | -16 | -3
O=C(N/N=C/c1sc(=O)n(Cc2ccc(Br)cc2)c1Cl)c1ccco1 | 84* | 34 | -75* | 26 | 64* | -3
CN1C2=NCCN2C(=O)c2cc(Cl)ccc21 | 4 | 11 | 4 | 11 | -4 | -2
CCOc1ccc2nc(COC(=O)c3ccncc3)c(C(=O)c3ccccc3)[n+]([O-])c2c1 | -122 | -125 | 6 | 52* | -10 | 61*
COc1ccc(-c2c(-c3ccsc3)oc3c2C(O)CCC3)cn1 (stereo not given) | x | 8 | x | 0 | x | 0
COc1ccc(NS(=O)(=O)c2cccs2)cc1S(=O)(=O)N1CCOCC1 | 13 | 2 | 0 | 3 | -6 | 7
Oc1c(C(Nc2cccc(C(F)(F)F)c2)c2ccncc2)ccc2cccnc12 (stereo not given) | 18 | 13 | -11 | 52* | -25 | -28
Cc1cccc(NC(=S)N=Nc2c(O)n(CN3CCOCC3)c3ccccc23)c1C | 21 | 17 | 12 | 50* | -1 | -10
COc1ccc(CCN(C)C(=O)c2cnc(C)cn2)cc1OC | 0 | 9 | 8 | -7 | -11 | -5
N#Cc1c(NCCN)nc(-c2ccccc2)c2c1CCCC2 | 67* | 24 | -7 | 1 | 21 | 11
COc1ccc(C(OCC(O)CNCCc2ccc(S(N)(=O)=O)cc2)c2ccc(OC)cc2)cc1 (stereo not given) | -16 | 8 | -4 | 6 | -3 | -11
Cc1ccc(C(=O)Nc2ccc3ccccc3c2)cc1 | 3 | -121 | -44 | 87* | -26 | 54*
COc1cc2cc(C(=O)Nc3ccc4c(c3)OCCO4)[nH]c2cc1OC | 0 | 20 | 8 | 93* | -10 | 77*
C[C@@H]1CNC(=O)c2c(C(=O)NC3CCN(C(=O)OC(C)(C)C)CC3)ncn21 | 11 | 14 | 9 | -13 | -20 | 15
SMILES | Peg3 promoter | HIF-2a block | KKLEB cytotox | TWEAK Fn14 block | CF NFkB block | TROY signal inh
COc1ccc(COCC(O)CN2CCC(CN3C(=O)c4cccc5cccc(c45)C3=O)CC2)cc1OC (stereo not given) | 20 | 7 | -12 | -20 | 5 | 2
COc1cc2c(cc1NC(=O)Nc1ccc(C)cc1)oc1ccccc12 | -68 | -117 | 16 | -6 | -3 | -55
CC1=CC(=O)CC(C)(C)C1(O)/C=C/C(C)=C/C(=O)O (stereo not given) | 8 | 6 | 4 | -11 | -1 | 6
CC(C(=O)NC1CCCc2ccccc21)N1CCN(Cc2ccc3c(c2)OCO3)CC1 (stereo not given) | -1 | 4 | -4 | 8 | 3 | 58*
COCCCNC1=C(Cl)C(=O)c2ccccc2C1=O | -77 | 84* | 18 | -6 | -33 | -18
CSc1ccc(/C=C/c2ccc3cccc(O)c3n2)cc1 | -77 | -124 | -10 | 15 | -5 | 33
N=c1c2c(n(Cc3ccc(Br)cc3)c3c1CCC3)CCCC2 | 22 | 15 | -59* | 41 | 45 | 35
Cc1ccc2nc(-c3ccccc3)nn2c1 | 43 | 20 | -10 | 94* | -17 | 62*
COc1cc(OC)c(NC(=O)c2ccccc2F)cc1Cl | -56 | -61 | -6 | -11 | -10 | -43
Clc1ccc(OCc2nn3c(-c4ccco4)nnc3s2)c(Cl)c1 | -1 | -37 | -4 | 47 | 6 | 69*
COc1ccc(Cn2c(O)c(C=Nc3ccccc3C(=O)O)c3ccccc3c2=O)cc1 | 21 | 14 | 10 | 44 | 6 | 52*
Cc1c(C(=O)NNC(=O)c2ccccc2O)oc2ccccc12 | -23 | -106 | -7 | -70 | 1 | -33
O=C(CCS(=O)(=O)c1ccc(F)cc1)Nc1nc(-c2ccncc2)cs1 | 15 | 6 | -10 | 15 | 18 | 4
Cc1cccn2c(=O)c3cc(C(=O)NCC4CCCO4)c(=N)n(C4CCCC4)c3nc12 (stereo not given) | -20 | 10 | 12 | 1 | 1 | -13
Cn1c(N)c(C(=O)COC(=O)c2ccccc2C(=O)c2ccccc2)c(=O)n(C)c1=O | 7 | 15 | 3 | 21 | -4 | 9
CCN1CCCC1CNC(=O)c1ccc2c(c1)NC(=O)/C(=C\c1ccc(C)cc1)S2 (stereo not given) | 102* | -2 | -13 | -76 | 10 | -32
CCCCn1c(N)c(N(CCOC)C(=O)c2ccc(-c3ccc(C(C)=O)cc3)o2)c(=O)[nH]c1=O | -42 | -41 | 12 | -13 | -2 | -13
COC(=O)c1[nH]c2ccccc2c1NC(=O)CN1CCN(c2cccc(Cl)c2)CC1 | 26 | 21 | 0 | 59* | -6 | 31
CCOC(=O)CSc1nc2cc3c(cc2cc1C#N)OCO3 | -363 | -222 | 3 | -6 | -8 | -60
Cc1cc(NC(=O)C2CC(=O)N(c3cccc(C)c3C)C2)no1 (stereo not given) | 2 | 6 | 6 | 2 | -10 | -20
COc1ccccc1C(=O)Nc1ccnn1C1CCN(C(=O)c2ccoc2C)CC1 | -22 | -52 | 2 | -19 | 19 | -36
O=C(NCCCN1CCCCCC1)c1ccc2c(c1)NC(=O)C(N1CCOCC1)S2 (stereo not given) | -28 | 7 | 4 | 82* | 2 | x
NC(=O)C1CCN(c2ncnc3c2c(-c2ccccc2)cn3-c2ccccc2)CC1 | 61* | 22 | -3 | 6 | 17 | -15
O=C1CC(Sc2nnnn2C2CCCCC2)C(=O)N1c1ccccc1 (stereo not given) | 85* | 15 | -4 | -9 | -6 | -12
COc1ccc(NC(=O)NC(=O)c2ccccc2)cc1 | -230 | -243 | 0 | 6 | 4 | -14
